Among all 2,000 compounds or so, about 170 (8.5%) were called active.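 The calls were made as follows: active = average inhibition above the solvent-only control mean plus 3 SD (cut at about 6% in these data); inactive = the rest.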 These entries were drawn from the full list.

A short description of this assay: BODIPY product fluorescence quenching artefacts – biochemical, QFRET, 535nm, artefact control for HGIII-sPLA2 inhibitor project, confirmation (AID 743282).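 Also: 0% = DMSO with substrate plus product and 100% = DMSO with substrate alone.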 The note with it: BODIPY FL product fluorescence interference, at 12.2 µM, hits give high values.
As usually defined, the inhibition is the change of the read-out against control, counted positive when it falls. Turning to `Cc1ccc(C2Nc3ccccc3C(=O)N2CCN2CCNC2=O)cc1` (stereo not given), the inhibition was -4.79% (inactive).
The figure for `O=C(NN1C(=O)C2C3C=CC(C3)C2C1=O)c1ccco1` (stereo not given) is -5.42% (inactive); for `CCCCn1c(N)c(N(CCOC)C(=O)COc2c(C)cccc2C)c(=O)[nH]c1=O` it is -7.38% (inactive).
For the compound `Cc1cccc(C)c1NC(=O)CN1C(=O)C(C)Oc2ccccc21` (stereo not given), the inhibition is -4.96% (inactive).
The figure for `CCCCn1c(=S)[nH]c2ccccc2c1=O` is -2.71% (inactive); for `C/C(=N\NC(=S)Nc1ccc(C)cc1)c1cc2ccccc2o1` it is -2.09% (inactive).
The figure for `Nc1ccc2c(c1)C(O)c1ccc(Cl)cc1-2` (stereo not given) is 7% (active).
As for `N#CC1(Nc2ccc(-c3ccc(Cl)cc3)cc2)CCCC1`, the inhibition was 6.64% (active).
The figure for `CCOc1ccc2[nH]c(=S)sc2c1` is -2.18% (inactive); for `CCOc1ccc(/C=N/NC(N)=S)cc1` it is -2.77% (inactive).
As for `COc1ccnc(NC(=S)N2CCN(c3ncc(C(F)(F)F)cc3Cl)CC2)c1`, the inhibition is -6.49% (inactive).
Regarding `C=CCNc1scc(-c2ccccc2)[n+]1CC=C`, the inhibition was -8.41% (inactive).
For the compound `Cc1nnc(Sc2nc3c(c(=O)[nH]c(=O)n3C)n2Cc2ccccc2)s1`, the inhibition was -6.93% (inactive).
For `O=C(NNc1ccccn1)c1ccc(Cl)nc1`, the inhibition was 34% (active).
On to `Cn1cc(Cl)c(C(=O)NNC(=S)Nc2cccc(Cl)c2)n1`, for which the inhibition is 0.3% (inactive).
Consider `O=C(N/N=C/c1cc(Cl)cc([N+](=O)[O-])c1O)C(O)(c1ccccc1)c1ccccc1`, for which the inhibition is 5.59% (inactive).
As for `COc1ccc(NC(=O)C2C3C=CC(C3)C2C(=O)NCc2ccccn2)c(OC)c1` (stereo not given), the inhibition is -6.28% (inactive).
As for `CC(=O)c1nnn(-c2ccc(Cl)cc2C#N)c1C`, the figure is -6.79% (inactive).
Take `CCc1cccc(CC)c1NC(=S)NCc1ccc2[nH]c(C)cc2c1`: the inhibition was -0.12% (inactive).
`Cc1sc2nc(SCC(=O)c3ccc(O)c(O)c3)n(Cc3ccco3)c(=O)c2c1C`: the inhibition is 0.57% (inactive).
As for `O=C(CSc1nc2ccccc2n1Cc1ccccc1)NNC(=S)Nc1ccccc1`, the figure is -3.82% (inactive); as for `O=C(NC(=S)Nc1ncccn1)c1ccccc1Br`, -4.76% (inactive).
`COc1cccc(NC(C)=[N+](C)CCNS(=O)(=O)c2ccc(Cl)cc2)c1`: the inhibition was -14.7% (inactive).
Consider `Cc1cc(-c2n[nH]c(=S)n2-c2ccc(C)c(C)c2)no1`, for which the inhibition is 2.66% (inactive).
For the compound `COc1ccc(C(=O)Nc2sc(C)c(C)c2CN2CCOCC2)cc1`, the inhibition is -13.2% (inactive).
As for `O=C(NNC(=S)Nc1ccc(Br)cc1Cl)c1ccco1`, the figure is 3.75% (inactive).
On to `Brc1ccccc1C1Nc2cccc3cccc(c23)N1`, for which the inhibition was 16.4% (active).
With `Cc1cccc(NC(=S)NCCN(C2CCCCC2)C2CCCC2)c1`, the inhibition was -19.9% (inactive).
As for `COCCCNC(=O)CNC(=S)N(Cc1cc(OC)c(OC)c(OC)c1)C1CCCC1`, the figure is -10.5% (inactive); as for `Cc1c(C(=O)N/N=C/c2ccccc2)[nH]c2c([N+](=O)[O-])cccc12`, -10.6% (inactive); as for `NC[C@H](Cc1ccccc1)NCCc1cc(C(F)(F)F)cc(C(F)(F)F)c1`, -15.8% (inactive).
With `CC(C)=CCCC1(C)C=Cc2c(ccc3c2[nH]c2cc(O)c(C)cc23)O1` (stereo not given), the inhibition was 8.94% (active).
For `CC(C)(C)c1cc2cccnc2n1Cc1cccc(F)c1`, the inhibition is -9.11% (inactive).
For the compound `COc1ccc(Cl)cc1C(=O)NNC(=S)NC1CCCC1`, the inhibition is 3.94% (inactive).
For `COc1ccc(C(=O)NNC(=S)NC(=O)c2ccccc2)cc1`, the inhibition is -1.93% (inactive).
The figure for `Cc1ccc(C2CC(c3cccc(C)c3)n3nc(N)nc3N2)cc1` (stereo not given) is -10.8% (inactive); for `Nc1ccc(Nc2ccccc2)cc1` it is 1.54% (inactive); for `CCOC12CC(C)(C)CC(C)(CC3=C1C(=O)CC(C)(C)C3)C2` (stereo not given) it is -12.7% (inactive).
With `COc1ccccc1OCCn1c(SCC(N)=O)nc2ccccc21`, the inhibition is -8.97% (inactive).
The figure for `NC(Cc1ccccc1)c1csc(Nc2cc(Oc3ccccc3)ncn2)n1` (stereo not given) is -10.4% (inactive).
Consider `COc1cc(NS(=O)(=O)c2ccc3ccccc3c2)c2ncccc2c1`, for which the inhibition is 5.89% (inactive).
For `O=C(NNC(=S)NC1CCCCC1)c1ccccc1Cl`, the inhibition is -4.68% (inactive).
With `CC(NC(=O)COC(=O)Cn1cc(C(F)(F)F)ccc1=O)c1ccccc1` (stereo not given), the inhibition is -1.38% (inactive).
As to `O=C(COc1ccc(S(=O)(=O)NCc2ccccc2)cc1)N1CCOCC1`, the inhibition is -4.58% (inactive).
The figure for `O=C(Nc1cccc(F)c1)c1cc(-c2ccco2)nc2ccccc12` is 4.81% (inactive).
Take `C/C(=N\Nc1ccc(Cl)nn1)c1ccccc1O`: the inhibition was 1.8% (inactive).
As for `c1ccc(C2=Nc3cccc4cccc(c34)N2)cc1`, the figure is 11.4% (active).
As for `COC(=O)C(C)n1cnc2c(nnn2-c2ccc(F)cc2)c1=O` (stereo not given), the inhibition is -6.41% (inactive).
With `CCOC(=O)C1(Cc2cccc(OC)c2)CCCN(C(=O)CCSC)C1` (stereo not given), the inhibition was -20.8% (inactive).
Consider `CCOC(=O)NC(=O)/C(C#N)=C\c1ccccc1`, for which the inhibition is -4.97% (inactive).
As to `Oc1ccc2ccccc2c1N=Nc1nccs1`, the inhibition was 18.1% (active).
The figure for `Cn1c2c(c(=O)n(C)c1=O)C1c3ccccc3OCC1C(C)(C)O2` (stereo not given) is -3.5% (inactive); for `Nc1[nH]c(C(=O)c2ccccc2)c(-c2ccc(Br)cc2)c1C(=O)NC1CC1` it is -0.53% (inactive).
In the case of `NC(c1csc(NC(=O)Nc2ccccc2Oc2ccccc2)n1)c1ccccc1Cl` (stereo not given), the inhibition was 4.15% (inactive).
As to `CSC1=NN(c2ccccc2)CN(c2ccccc2)N1C`, the inhibition was 4.75% (inactive).
For the compound `COc1ccc2c(c1)c(=Cc1ccc(N(C)C)cc1)c1cc(-c3ccccc3)[n+](C)n12`, the inhibition is -26.7% (inactive).
For the compound `C#CCCCc1nc2ccccc2c(=O)n1N`, the inhibition was -6.82% (inactive).
Take `CN(C)c1ccc(NC(=O)NC2CCCCN(Cc3ccc(Cl)cc3)C2=O)cc1` (stereo not given): the inhibition was -5.22% (inactive).
As for `CC(C)c1ccc(Nc2nnc(SCC(=O)c3nnc(-c4ccccc4)o3)s2)cc1`, the inhibition was -8.04% (inactive).
On to `Cc1cc(NCCc2c[nH]c3ccccc23)ccc1Oc1cccnc1`, for which the inhibition was -3% (inactive).
In the case of `Cc1[nH]c(N)nc(=S)c1CCCNc1ccccc1`, the inhibition was 0.28% (inactive).
In the case of `Cc1ccc(S(=O)(=O)N2CCOCC2)cc1C(=O)NC(=S)N(Cc1ccccc1)C(C)C`, the inhibition is -1.68% (inactive).
In the case of `CCc1cc(-c2n[nH]c(=S)n2CC(C)C)cs1`, the inhibition is -0.76% (inactive).
For the compound `CSc1ccc(NC(=O)/C=C/C(=O)O)cc1`, the inhibition was -8.22% (inactive).
Take `CCCCCCCCCCOC(=O)C[N+](C)(C)CC1CCCCC1O` (stereo not given): the inhibition was -19.3% (inactive).
For the compound `Cc1ccc(-c2csc(NNC(=O)c3ccccc3)n2)cc1`, the inhibition is 6.07% (active).
For `Cc1ccccc1NC(=O)C1CCN(c2ncccn2)CC1`, the inhibition is -0.85% (inactive).
As for `COc1ccccc1OCC(=O)OCn1c(SC)nnc(C)c1=O`, the inhibition was 0.95% (inactive).
With `O=C(OC12CC3CC(CC(C3)C1)C2)c1ccc(NCc2cc(O)ccc2O)cc1`, the inhibition is 12.9% (active).
With `CC(C)CC(=O)NC(=S)NNC(=O)c1cccc([N+](=O)[O-])c1`, the inhibition is -0.46% (inactive).
In the case of `COc1ccc(C(=O)NC(=S)NNC(=O)c2c(-c3ccccc3)noc2C)cc1`, the inhibition is -3.7% (inactive).
Take `S=c1[nH]nc(-c2ccco2)n1/N=C/c1ccccc1`: the inhibition is -0.08% (inactive).
In the case of `Cc1c(Cl)cccc1NC(=S)NCc1ccc2c(c1)OCO2`, the inhibition is 0.14% (inactive).
With `CC(=O)NC(c1cccs1)c1cc(Br)c2cccnc2c1O` (stereo not given), the inhibition was 1.21% (inactive).
The figure for `S=C(NNC(=S)NC1CC2CCC1C2)NC1CC2C=CC1C2` (stereo not given) is 3.69% (inactive).
On to `O=C(/C=C/c1c(Cl)cccc1Cl)NCc1ccccc1`, for which the inhibition was -0.31% (inactive).
`CCNC(=S)Nc1ccc(OC(F)(F)F)cc1`: the inhibition is 0.41% (inactive).
As for `CC(Oc1ccc2ccccc2c1)C(=O)NNC(=S)NC(=O)c1ccco1` (stereo not given), the inhibition was -3.72% (inactive).
On to `COc1ccc(C(N)c2csc(NC(=O)Nc3cccc(C(F)(F)F)c3)n2)cc1` (stereo not given), for which the inhibition is 5.13% (inactive).
Turning to `Cc1cc(-n2nc(C)cc2C)n2ncc(-c3ccccc3)c2n1`, the inhibition is -10.6% (inactive).
`CN(CC(=O)Nc1ccc(N2CCOCC2)cc1)CC(=O)Nc1ccccc1[N+](=O)[O-]`: the inhibition is -3.73% (inactive).
The figure for `COCCn1c(SCC(=O)Nc2cc(OC)ccc2OC)nc2c(c1=O)SC(C)C2` (stereo not given) is -17.4% (inactive); for `CC(C(=O)Nc1ccccc1-c1ccccc1)N1CCOCC1` (stereo not given) it is -7.3% (inactive); for `O=C(NNC(=S)NC1CC2CCC1C2)c1ccc(Cl)cc1` (stereo not given) it is 0.11% (inactive).
As for `CCN(Cc1ccccc1)C(=O)CN1C(=S)NC(C)(C)CC1C` (stereo not given), the inhibition was -7.34% (inactive).
The figure for `O=C(NNC(=S)Nc1ccc(F)cc1)[C@H]1C[C@@H]1c1ccccc1` is 1.83% (inactive); for `CN(C)S(=O)(=O)c1cccc(NC(=S)N/N=C/C(=O)c2ccccc2)c1` it is 5.77% (inactive).
With `Cc1ccc(NC(=S)NNC(=O)CSc2nnc(SCc3ccccc3Cl)s2)cc1`, the inhibition was 0.65% (inactive).
Consider `CCOc1ccc(Br)cc1CSC(=N)N`, for which the inhibition is -9.39% (inactive).
Turning to `CC(C)(c1ccccc1)c1ccc(OCCN)cc1`, the inhibition was -22.1% (inactive).
On to `Cc1c(NC(=S)NCc2ccc(F)cc2)cccc1[N+](=O)[O-]`, for which the inhibition is -0.65% (inactive).
With `C/C(=N/NC(=O)c1cc(Cl)ccc1O)C12CC3CC(CC(C3)C1)C2`, the inhibition is -3.29% (inactive).
For `CC1=CC(C)(C)NC(=S)N1c1ccccc1`, the inhibition was -3.33% (inactive).
For `CC(=O)/C(=N\Nc1ccc(Cl)cc1Cl)Sc1cccc2cccnc12`, the inhibition is -6.02% (inactive).
Regarding `CCCCOc1ccc(CSC(=N)N)cc1[N+](=O)[O-]`, the inhibition was -15.6% (inactive).
As for `Cc1cccc(N2CCN(c3ccc(NC(=O)/C=C\C(=O)O)cc3)CC2)c1`, the inhibition was 3.01% (inactive).
As for `C/C(=N\NC(=O)CSc1nc2ccccc2c(=O)n1-c1ccccc1C)c1cccs1`, the figure is -14.6% (inactive).
Take `CC[C@]1(O)C[C@@H]2CN(CCc3c([nH]c4ccccc34)[C@@](C(=O)OC)(c3cc4c(cc3OC)N(C)[C@H]3[C@@](O)(C(=O)OC)[C@H](OC(C)=O)[C@]5(CC)C=CCN6CC[C@]43[C@@H]65)C2)C1`: the inhibition is -25% (inactive).
As for `COc1cc(/C=N/n2c(C)n[nH]c2=S)ccc1OCc1ccccc1`, the inhibition is -3.5% (inactive).
As to `Cc1ccc2sc(NNC(=O)c3ccc4c(c3)OCCO4)nc2c1C`, the inhibition was 3.21% (inactive).
Regarding `C=CCn1c(C23CC4CC(CC(C4)C2)C3)n[nH]c1=S`, the inhibition was -2.58% (inactive).
Turning to `NS(=O)(=O)c1ccc(CCNC(=O)NC2CCCCC2)cc1`, the inhibition is -4.36% (inactive).
Consider `O=C(CCl)NNc1cccc(Cl)n1`, for which the inhibition was 113% (active).
The figure for `N=C(N)SCc1cccc2ccccc12` is -8.26% (inactive).
Turning to `CC(C)c1cc(C(=O)N/N=C/c2ccoc2)c(O)c(C(C)C)c1`, the inhibition is 4.05% (inactive).
For the compound `COc1cc(OC)cc(C2=Cc3ccccc3C(CC(=O)c3ccco3)N2c2ccc(-c3cnc(OC)nc3)cc2)c1` (stereo not given), the inhibition was -14% (inactive).
Consider `O=C1C(=O)N(Cc2ccc(-c3ccsc3)cc2)c2ccc(OC(F)(F)F)cc21`, for which the inhibition is 4.49% (inactive).
As for `Cc1cccc(-n2cnc(C(=O)NNC(=S)Nc3ccccc3)c2)n1`, the figure is -2.38% (inactive); as for `CC(=O)Oc1ccc2c(c1)C(=O)c1ccccc1C2=O`, -2.62% (inactive); as for `CCN(CC(=O)NC1CCS(=O)(=O)C1)S(=O)(=O)c1ccccc1` (stereo not given), -0.3% (inactive).

These data come from PubChem BioAssay AID743282 (The Scripps Research Institute Molecular Screening Center, 2014).
